In PubChem BioAssay (Tox21):
Unmarked numbers belong to inactive results. Inconclusive results are not listed. Where a call stands in place of a potency, no number is given. Active and inactive are the calls of the source. Unless noted, the call rests on the fitted dose curve.

System: not listed separately
Test: qHTS assay to identify small molecule antagonists of the estrogen receptor beta (ER-beta) signaling pathway - cell viability counter screen (AID 1259382; active means well fitted cell-killing curve with a large enough effect in the repeat runs;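 further: HEK293T cells carrying ER-beta-UAS-bla reporter stimulated with estradiol; nearly all actives have a fitted effect of over 55% in size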)
Conditions: ER-beta-UAS-bla HEK293T viability, CellTiter-Glo luminescence, 16 h; series mostly up to 92.4 µM
How it was run: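 Viability is scored by CellTiter-Glo luminescence (30 min, room temperature) in ER-beta-UAS-bla HEK293T wells already read for reporter fluorescence. Compound exposure lasts 16 hr at 37C alongside 1nM 17-beta-estradiol in charcoal-stripped serum medium.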

Compound | Potency | activity change, negative = cytotoxicity
CC(Cl)(Cl)[N+](=O)[O-] | inactive | 
COC(=O)C(c1ccccc1)C1CCCCN1 (configuration not stated) | inactive | 
c1cc2c(c(N3CCNCC3)c1)OCCO2 | inactive | 
CC1COC2(c3ccccc3Cl)c3cc(Cl)ccc3NC(=O)CN12 (configuration not stated) | inactive | 
O=C1OC(CCN2CCCCC2)OC1(c1ccccc1)c1ccccc1 (configuration not stated) | inactive | 
CNC(=O)Oc1c(C(C)(C)C)cc(C)cc1C(C)(C)C | inactive | 
Clc1ccccc1N1CCNCC1 | inactive | 
CCN(CC)C(C)C(=O)c1ccccc1 (configuration not stated) | inactive | 
COc1ccc2c(c1OC)CN1CCc3cc4c(cc3C1C2)OCO4 (configuration not stated) | inactive | 
CCCCCCI | inactive | 
CCC(=O)C(CCN(C)C)(c1ccccc1)c1ccccc1 | inactive | 
CC(C(O)c1ccccc1)N(C)C/C=C/c1ccccc1 (configuration not stated) | inactive | 
CCC(C)(C)c1cc(-n2nc3ccccc3n2)c(O)c(C(C)(C)CC)c1 | inactive | 
C#C[C@]1(O)C=C[C@H]2[C@@H]3CCC4=CC(=O)CC[C@@H]4[C@H]3CC[C@@]21CC | inactive | 
N#CC(Cl)(Cl)Cl | inactive | 
O=C(Nc1ccccc1)c1ccccc1I | inactive | 
COP(N)(=S)Oc1ccccc1C(=O)OC(C)C (configuration not stated) | inactive | 
O=CNC(N1CCN(C(NC=O)C(Cl)(Cl)Cl)CC1)C(Cl)(Cl)Cl (configuration not stated) | inactive | 
CC(COc1ccc(Oc2ccccc2)cc1)Oc1ccccn1 (configuration not stated) | inactive | 
CC1=C(C(=O)O)N2C(=O)[C@@H](N)[C@H]2SC1 |  | 15.3% [at 19 µM]
Cc1cnc[nH]1 | inactive | 
C#CCN1C(=O)COc2cc(F)c(N3C(=O)C4=C(CCCC4)C3=O)cc21 | inactive | 
CCOP(=O)(OCC)OP(=O)(OCC)OCC | inactive | 
CCCCOC(=O)c1ccccc1C(=O)O | inactive | 
CC(C)CC#N | inactive | 
Cc1nc(N)nc(N)n1 | inactive | 
CCOC(=O)C1(c2ccccc2)CCN(CCc2ccc(N)cc2)CC1 | inactive | 
CCC(=O)c1ccccc1 | inactive | 
C[C@]12CC[C@H]3[C@@H](CCC4=CC(=O)CC[C@@]43C)[C@@H]1CC[C@@H]2C(=O)O | inactive | 

Target: Estrogen receptor (Homo sapiens) (UniProt P03372)
Test: qHTS assay to identify small molecule agonists of the estrogen receptor alpha (ER-alpha) signaling pathway in the presence of an antagonist (AID 1259383); further: nearly all actives have a fitted effect of over 15% in size; further: potency means the concentration at half of the fitted maximal effect
Conditions: VM7Luc4E2 cells, ERE-luciferase, +ICI-182,780, 22 h; series mostly up to 92.4 µM
How it was run: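 Readout was ERE-driven luciferase luminescence in VM7Luc4E2 cells, which express full-length ER-alpha endogenously. Compounds were tested at 15 concentrations for 22hr alongside 10.0nM ICI-182,780 (final concentration).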

Sequence of Estrogen receptor (Homo sapiens) (P03372 whole entry, looked up): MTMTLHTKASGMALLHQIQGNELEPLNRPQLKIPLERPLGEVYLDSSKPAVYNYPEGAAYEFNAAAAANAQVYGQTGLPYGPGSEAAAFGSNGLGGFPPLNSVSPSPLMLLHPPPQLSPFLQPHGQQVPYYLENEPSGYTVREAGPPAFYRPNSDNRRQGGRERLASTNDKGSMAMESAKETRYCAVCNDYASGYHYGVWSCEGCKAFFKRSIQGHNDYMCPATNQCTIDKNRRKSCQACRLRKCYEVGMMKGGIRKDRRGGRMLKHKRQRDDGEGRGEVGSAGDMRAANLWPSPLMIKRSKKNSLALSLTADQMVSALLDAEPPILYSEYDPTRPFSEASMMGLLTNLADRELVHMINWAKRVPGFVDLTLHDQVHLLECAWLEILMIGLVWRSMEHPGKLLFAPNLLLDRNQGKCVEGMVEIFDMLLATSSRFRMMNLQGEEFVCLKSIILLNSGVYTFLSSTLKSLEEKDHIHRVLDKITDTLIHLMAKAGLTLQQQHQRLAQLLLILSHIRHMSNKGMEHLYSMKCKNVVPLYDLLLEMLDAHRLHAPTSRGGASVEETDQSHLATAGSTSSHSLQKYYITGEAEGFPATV

Compound | Potency
Fc1cc(Br)ccc1CBr | inactive
COC(=O)C(c1ccccc1)C1CCCCN1 (configuration not stated) | inactive
c1cc2c(c(N3CCNCC3)c1)OCCO2 | inactive
CC1COC2(c3ccccc3Cl)c3cc(Cl)ccc3NC(=O)CN12 (configuration not stated) | inactive
O=C1OC(CCN2CCCCC2)OC1(c1ccccc1)c1ccccc1 (configuration not stated) | inactive
Clc1ccccc1N1CCNCC1 | inactive
CCN(CC)C(C)C(=O)c1ccccc1 (configuration not stated) | inactive
COc1ccc2c(c1OC)CN1CCc3cc4c(cc3C1C2)OCO4 (configuration not stated) | inactive
CC(C(O)c1ccccc1)N(C)C/C=C/c1ccccc1 (configuration not stated) | inactive
CC(Oc1ccc(Oc2ncc(C(F)(F)F)cc2Cl)cc1)C(=O)O (configuration not stated) | inactive
C#C[C@]1(O)C=C[C@H]2[C@@H]3CCC4=CC(=O)CC[C@@H]4[C@H]3CC[C@@]21CC | 3.35 µM (active)
N#CC(Cl)(Cl)Cl | inactive
COP(N)(=S)Oc1ccccc1C(=O)OC(C)C (configuration not stated) | inactive
O=CNC(N1CCN(C(NC=O)C(Cl)(Cl)Cl)CC1)C(Cl)(Cl)Cl (configuration not stated) | inactive
C#CCN1C(=O)COc2cc(F)c(N3C(=O)C4=C(CCCC4)C3=O)cc21 | inactive
CC(C)CC#N | inactive
Cc1nc(N)nc(N)n1 | inactive
CCOC(=O)C1(c2ccccc2)CCN(CCc2ccc(N)cc2)CC1 | inactive
C[C@]12CC[C@H]3[C@@H](CCC4=CC(=O)CC[C@@]43C)[C@@H]1CC[C@@H]2C(=O)O | inactive

System: not listed separately
Test: qHTS assay to identify small molecule agonists or antagonists of the thyroid stimulating hormone receptor (TSHR) signaling pathway - wild type cell line counter screen (AID 1259384)
Conditions: HEK293 wild type, cAMP HTRF counter-screen; series mostly up to 92.4 µM
How it was run: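 Wild-type Hek293 cells, 800/well, 18 h at 37C, then compound with Ro20-1724 for 30 min RT. cAMP by HTRF (cAMP-d2/anti-cAMP cryptate), 1 h RT, fluorescence read. 15 concentrations, triplicates.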

Compound | Potency | cAMP activity change
Fc1cc(Br)ccc1CBr | inactive | 
CC(Cl)(Cl)[N+](=O)[O-] | inactive | 
COC(=O)C(c1ccccc1)C1CCCCN1 (configuration not stated) | inactive | 
c1cc2c(c(N3CCNCC3)c1)OCCO2 | inactive | 
CNC(=O)N(C)c1nc2ccccc2s1 | inactive | 
CC1COC2(c3ccccc3Cl)c3cc(Cl)ccc3NC(=O)CN12 (configuration not stated) | inactive | 
O=C1OC(CCN2CCCCC2)OC1(c1ccccc1)c1ccccc1 (configuration not stated) | inactive | 
c1ccc(N2CCNCC2)cc1 | inactive | 
COc1ncc(F)c2nc(S(=O)(=O)Nc3c(F)cccc3F)nn12 | inactive | 
CNC(=O)Oc1c(C(C)(C)C)cc(C)cc1C(C)(C)C | inactive | 
Clc1ccccc1N1CCNCC1 | inactive | 
O=C(O)c1ccc2[nH]cc(CCCCN3CC=C(c4ccccc4)CC3)c2c1 | inactive | 
CCN(CC)C(C)C(=O)c1ccccc1 (configuration not stated) | inactive | 
CCOP(=S)(OCC)Oc1ncn(-c2ccccc2)n1 | inactive | 
COc1ccc2c(c1OC)CN1CCc3cc4c(cc3C1C2)OCO4 (configuration not stated) | inactive | 
CCOC(=O)C(c1c(O)c2ccccc2oc1=O)c1c(O)c2ccccc2oc1=O | inactive | 
CC(C(O)c1ccccc1)N(C)C/C=C/c1ccccc1 (configuration not stated) | inactive | 

Compound | Potency | cAMP activity change
CCC(C)(C)c1cc(-n2nc3ccccc3n2)c(O)c(C(C)(C)CC)c1 | inactive | 
CC(Oc1ccc(Oc2ncc(C(F)(F)F)cc2Cl)cc1)C(=O)O (configuration not stated) | inactive | 
C#C[C@]1(O)C=C[C@H]2[C@@H]3CCC4=CC(=O)CC[C@@H]4[C@H]3CC[C@@]21CC | inactive | 
O=C(Nc1ccccc1)c1ccccc1I | inactive | 
COP(N)(=S)Oc1ccccc1C(=O)OC(C)C (configuration not stated) | inactive | 
O=CNC(N1CCN(C(NC=O)C(Cl)(Cl)Cl)CC1)C(Cl)(Cl)Cl (configuration not stated) | inactive | 
CC(COc1ccc(Oc2ccccc2)cc1)Oc1ccccn1 (configuration not stated) | inactive | 
CC1=C(C(=O)O)N2C(=O)[C@@H](N)[C@H]2SC1 |  | 2.64% [at 18.9 µM, stronger effect = higher value]
Cc1cnc[nH]1 | inactive | 
C#CCN1C(=O)COc2cc(F)c(N3C(=O)C4=C(CCCC4)C3=O)cc21 | inactive | 
CCOP(=O)(OCC)OP(=O)(OCC)OCC | inactive | 
CCCCOC(=O)c1ccccc1C(=O)O | inactive | 
CC(C)CC#N | inactive | 
Cc1nc(N)nc(N)n1 | inactive | 
CCOC(=O)C1(c2ccccc2)CCN(CCc2ccc(N)cc2)CC1 | inactive | 
CCC(=O)c1ccccc1 | inactive | 
C[C@]12CC[C@H]3[C@@H](CCC4=CC(=O)CC[C@@]43C)[C@@H]1CC[C@@H]2C(=O)O | inactive | 
